# In PubChem BioAssay (Tox21):
# A number with no mark means an inactive call. Inconclusive results are not listed. Entries that show only a call come without a potency. Activity calls are given as the source filed them. Unless noted, calls come from the whole dose curve; as a rule, active = well fitted curve in the direction sought with a large enough effect in the repeat runs; inconclusive = weak or mixed curves; inactive = no such curve, though single readings can be large; an effect the other way counts as inactive or inconclusive.
# Columns and labels:
# [1] = target: Progesterone receptor (Homo sapiens) (UniProt P06401); test: qHTS assay to identify small molecule agonists of the progesterone receptor (PR) signaling pathway (AID 1346784; calls by dose curve; note: nearly all actives have a fitted effect of over 30% in size)
# Progesterone receptor (Homo sapiens), sequence (P06401 whole entry, looked up): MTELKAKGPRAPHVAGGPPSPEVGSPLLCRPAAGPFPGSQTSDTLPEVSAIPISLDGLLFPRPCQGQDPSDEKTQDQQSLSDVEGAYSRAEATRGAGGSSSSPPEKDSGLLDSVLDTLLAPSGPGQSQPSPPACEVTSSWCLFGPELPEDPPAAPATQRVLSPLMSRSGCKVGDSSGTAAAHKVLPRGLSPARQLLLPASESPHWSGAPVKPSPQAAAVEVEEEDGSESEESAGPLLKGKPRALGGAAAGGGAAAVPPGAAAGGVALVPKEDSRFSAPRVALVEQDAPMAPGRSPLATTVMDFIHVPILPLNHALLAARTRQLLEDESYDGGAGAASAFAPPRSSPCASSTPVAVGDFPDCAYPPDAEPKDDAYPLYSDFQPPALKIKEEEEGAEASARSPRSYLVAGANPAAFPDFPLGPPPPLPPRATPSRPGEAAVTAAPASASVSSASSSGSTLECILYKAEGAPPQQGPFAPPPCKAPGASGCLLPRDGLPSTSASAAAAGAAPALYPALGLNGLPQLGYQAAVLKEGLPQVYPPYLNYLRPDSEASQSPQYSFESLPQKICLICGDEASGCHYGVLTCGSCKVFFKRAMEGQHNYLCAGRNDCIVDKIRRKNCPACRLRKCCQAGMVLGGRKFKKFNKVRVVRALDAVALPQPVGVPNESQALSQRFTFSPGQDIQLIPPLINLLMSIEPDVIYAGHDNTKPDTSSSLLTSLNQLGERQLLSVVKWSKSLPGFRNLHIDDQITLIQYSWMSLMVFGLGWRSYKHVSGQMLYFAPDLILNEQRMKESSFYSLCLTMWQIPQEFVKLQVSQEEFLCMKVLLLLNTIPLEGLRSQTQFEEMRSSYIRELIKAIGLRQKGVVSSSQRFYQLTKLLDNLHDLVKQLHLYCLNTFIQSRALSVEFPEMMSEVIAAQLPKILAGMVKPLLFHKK
# Method in brief: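 Using charcoal-stripped serum (2%) to limit endogenous steroids, PR-UAS-bla HEK 293T cells received compounds for 16 hr at 37C after 6 hr plating; beta-lactamase FRET fluorescence was recorded following 2 hr substrate loading at room temperature.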
# [2] = target: Progesterone receptor (Homo sapiens) (UniProt P06401); test: qHTS assay to identify small molecule antagonists of the progesterone receptor (PR) signaling pathway (AID 1346795; active = well fitted inhibition curve with a large enough effect in the signal ratio in the repeat runs, not every such curve was filed as active; the % refers to the signal ratio; note: potency is the fitted concentration of half-maximal effect)
# Method in brief: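 Inhibition of R5020-induced (1 nM final) beta-lactamase reporter signal in PR-UAS-bla HEK293T cells was scored by FRET fluorescence after overnight (16 hr) compound treatment.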
# [3] = qHTS assay to identify small molecule antagonists of the progesterone receptor (PR) signaling pathway - cell viability counter screen (AID 1346798); note: nearly all actives have a fitted effect of over 50% in size; note: potency is the fitted concentration of half-maximal effect; for activity change, negative = cytotoxicity: series mostly up to about 92 µM
# Method in brief: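 ATP content as viability readout: CellTiter-Glo luminescence, 30 min room temperature, in PR-UAS-bla HEK293T cells after 16 hr compound/R5020 treatment at 37C and 5% CO2.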
# [4] = qHTS assay to identify small molecule agonists of the progesterone receptor (PR) signaling pathway - cell viability counter screen (AID 1346799; calls by dose curve; note: nearly all actives have a fitted effect of over 45% in size; note: potency is the fitted concentration of half-maximal effect)
# Method in brief: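 Cytotoxicity in PR-bla HEK293T cells: 16 h compound, 37C; CellTiter-Glo added post-FRET read; luminescence after 30 min RT.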
# [5] = qHTS assay to identify small molecule antagonists of the TGF-beta/Smad signaling pathway - cell viability counter screen (AID 1346824); note: nearly all actives have a fitted effect of over 50% in size
# Method in brief: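 Cytotoxicity counter-screen run in the same wells as the beta-lactamase Smad reporter read: CellTiter-Glo luminescence after 30 min at room temperature. HEK 293T SBE-bla cells had 5 hr compound exposure at 37 C with TGF-beta1 (0.25 ng/mL stock).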
# [6] = qHTS assay to identify small molecule agonists of the TGF-beta/Smad signaling pathway - cell viability counter screen (AID 1346829); note: top concentration of the series differs between compounds; nearly all actives have a fitted effect of over 45% in size
# Method in brief: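 Here the cytotoxicity of library compounds is measured in SBE-bla HEK 293T cells treated for 5 hr, using CellTiter-Glo added to wells already read for the beta-lactamase reporter.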
# [7] = target: Thyrotropin-releasing hormone receptor (Homo sapiens) (UniProt P34981); test: qHTS assay to identify small molecule antagonists of the thyrotropin-releasing hormone receptor (TRHR) signaling pathway (AID 1346877; active = well fitted inhibition curve with a large enough effect in the repeat runs, not every such curve was filed as active; note: series mostly up to about 51 µM)
# Thyrotropin-releasing hormone receptor (Homo sapiens), sequence (P34981 whole entry, looked up): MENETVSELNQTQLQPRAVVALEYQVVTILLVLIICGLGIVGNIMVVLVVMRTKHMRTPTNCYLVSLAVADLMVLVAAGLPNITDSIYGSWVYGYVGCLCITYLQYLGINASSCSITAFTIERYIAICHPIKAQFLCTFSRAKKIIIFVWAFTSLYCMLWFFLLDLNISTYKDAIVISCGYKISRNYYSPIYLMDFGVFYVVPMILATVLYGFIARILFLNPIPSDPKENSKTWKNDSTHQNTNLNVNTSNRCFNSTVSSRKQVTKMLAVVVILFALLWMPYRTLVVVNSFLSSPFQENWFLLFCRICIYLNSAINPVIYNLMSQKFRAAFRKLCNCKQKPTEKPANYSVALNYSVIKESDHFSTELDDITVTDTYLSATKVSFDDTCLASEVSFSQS
# Method in brief: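 Intracellular calcium fluorescence, read kinetically every second over 3 min, reports TRH-evoked signalling in HEK293 cells carrying TRHR. Test compounds were added 5 min ahead of a 1 nM TRH challenge.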
# [8] = target: Thyrotropin-releasing hormone receptor (Homo sapiens) (UniProt P34981); test: qHTS assay to identify small molecule agonists of the thyrotropin-releasing hormone receptor (TRHR) signaling pathway (AID 1346891; calls by dose curve;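 note: HEK293 cells expressing TRHR with calcium dye readout; series mostly up to about 58 µM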)
# Method in brief: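 In 1536-format, 1500 TRHR-Hek293 cells per well grew 18 h, took up calcium dye for 2 h at 37 °C, received compound, and were read kinetically; 15-point titrations, triplicates.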
# [9] = Human pregnane X receptor (PXR) small molecule agonists, qHTS cell viability counter screen (AID 1346977); note: nearly all actives have a fitted effect of over 50% in size; note: potency is the fitted concentration of half-maximal effect
# Method in brief: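 Readout is CellTiter-Fluor fluorescence from PXR-Luc HepG2 cells. Plated cells rested 5hr, then were treated with compounds for 24hr at 37C and 5% CO2, with reagent present during the last hour.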
# [10] = qHTS assay to identify small molecule agonists of the TGF-beta/Smad signaling pathway (AID 1346859; active = well fitted activation curve with a large enough effect in the signal ratio in the repeat runs, not every such curve was filed as active; the % refers to the signal ratio; note: series mostly up to about 77 µM)
# Method in brief: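 Stable Smad binding element-beta-lactamase HEK 293T cells; 5 hr compound exposure at 37 C under 5% CO2; 2 hr room-temperature substrate step; fluorescence excited at 405 nm, collected at 460 nm and 530 nm.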
smiles,measurement,setting,value
FC(F)(F)C(F)(F)C(F)(F)C(F)(F)CCI,Potency,[1],inactive
same,Potency,[2],inactive
same,Potency,[3],inactive
same,Potency,[4],inactive
same,outcome,[5],inactive
same,Potency,[6],inactive
same,outcome,[7],inactive
same,outcome,[8],inactive
same,Potency,[9],inactive
CC(C)C1CCC(C(=O)N[C@H](Cc2ccccc2)C(=O)O)CC1 (stereo not given in full),Potency,[1],inactive
same,Potency,[2],inactive
same,Potency,[3],inactive
same,Potency,[4],inactive
same,outcome,[5],inactive
same,Potency,[6],inactive
same,Potency,[10],inactive
same,Potency,[9],inactive
CC1=CC[C@@H]2C[C@H]1C2(C)C,activation,[1],3.56% [at 19 µM]
same,"activity change, negative = inhibition",[2],6.78% [at 18.9 µM]
same,"activity change, negative = cytotoxicity",[3],0.83% [at 18.9 µM]
same,"activity change, negative = cytotoxicity",[4],-14.1% [at 19 µM]
same,"viability change, negative = cytotoxic",[5],2.23% [at 15.8 µM]
same,activation,[10],0.129% [at 15.8 µM]
same,"activity, negative = inhibition",[7],3.09% [at 10.5 µM]
same,activation,[8],-0.516% [at 11.8 µM]
same,"activity change, negative = cytotoxicity",[9],1.01% [at 19 µM]
COC(OC)OC,Potency,[1],inactive
same,Potency,[2],inactive
same,Potency,[3],inactive
same,Potency,[4],inactive
same,outcome,[5],inactive
same,Potency,[6],inactive
same,Potency,[10],inactive
same,Potency,[9],inactive
CCCCC[C@H](O)/C=C/[C@H]1[C@H](O)CC(=O)[C@@H]1C/C=C\CCCC(=O)O,Potency,[1],inactive
same,Potency,[2],inactive
same,Potency,[3],inactive
same,Potency,[4],inactive
same,outcome,[5],inactive
same,Potency,[6],inactive
same,outcome,[7],inactive
same,outcome,[8],inactive
same,Potency,[9],inactive
CC(C)(C(=O)c1cccnc1)c1cccnc1,Potency,[1],inactive
same,Potency,[2],inactive
same,Potency,[3],inactive
same,Potency,[4],inactive
same,outcome,[5],inactive
same,Potency,[6],inactive
same,outcome,[7],inactive
same,outcome,[8],inactive
same,Potency,[9],inactive
O=C(O)CNC(=O)c1ccccc1I,Potency,[1],inactive
same,Potency,[2],inactive
same,Potency,[3],inactive
same,Potency,[4],inactive
same,outcome,[5],inactive
same,Potency,[6],inactive
same,Potency,[10],inactive
same,Potency,[9],inactive
CC[C@@H](CO)NCCN[C@@H](CC)CO,Potency,[1],inactive
same,Potency,[2],inactive
same,Potency,[3],inactive
same,Potency,[4],inactive
same,outcome,[5],inactive
same,Potency,[6],inactive
same,Potency,[10],inactive
same,Potency,[9],inactive
CCN(CC)CC(=O)Nc1c(C)cccc1C(=O)OC,Potency,[1],inactive
same,Potency,[2],inactive
same,Potency,[3],inactive
same,Potency,[4],inactive
same,outcome,[5],inactive
same,Potency,[6],inactive
same,Potency,[9],inactive
CC(C)(C)C(O)/C=C/c1ccc2c(c1)OCO2 (stereo not given),Potency,[1],inactive
same,Potency,[2],23.7 µM (active)
same,Potency,[3],inactive
same,Potency,[4],inactive
same,outcome,[5],inactive
same,Potency,[10],inactive
same,outcome,[7],inactive
same,outcome,[8],inactive
same,Potency,[9],inactive
CCOC(=O)Oc1ccc(CCNC(=O)[C@H](CCSC)NC(C)=O)cc1OC(=O)OCC,Potency,[1],inactive
same,Potency,[2],inactive
same,Potency,[3],inactive
same,Potency,[4],inactive
same,outcome,[5],inactive
same,Potency,[6],inactive
same,Potency,[10],inactive
same,Potency,[9],inactive
CN1CCCN(C(c2ccccc2)c2ccc(Cl)cc2)CC1 (stereo not given),Potency,[1],inactive
same,Potency,[2],21.1 µM (active)
same,Potency,[3],15 µM (active)
same,Potency,[4],13.3 µM (active)
same,outcome,[5],inactive
same,Potency,[6],inactive
same,Potency,[10],inactive
same,Potency,[9],13.3 µM (active)
CC1CCc2nccnc21 (stereo not given),Potency,[1],inactive
same,Potency,[2],inactive
same,Potency,[3],inactive
same,Potency,[4],inactive
same,outcome,[5],inactive
same,Potency,[10],inactive
same,outcome,[7],inactive
same,outcome,[8],inactive
same,Potency,[9],inactive
CSCC[C@H](NC(=O)[C@H](Cc1c[nH]c2ccccc12)NC(=O)CCNC(=O)OC(C)(C)C)C(=O)N[C@@H](CC(=O)O)C(=O)N[C@@H](Cc1ccccc1)C(N)=O,Potency,[1],inactive
same,Potency,[2],inactive
same,Potency,[3],inactive
same,Potency,[4],inactive
same,outcome,[5],inactive
same,Potency,[6],inactive
same,Potency,[10],inactive
same,Potency,[9],inactive
Cc1ccc(N(CC2=NCCN2)c2cccc(O)c2)cc1,Potency,[1],inactive
same,Potency,[2],inactive
same,Potency,[3],inactive
same,Potency,[4],inactive
same,outcome,[5],inactive
same,Potency,[6],inactive
same,Potency,[10],inactive
same,Potency,[9],inactive
CNC1CCCN(c2c(F)cc3c(=O)c(C(=O)O)cn(C4CC4)c3c2OC)C1 (stereo not given),Potency,[1],inactive
same,Potency,[2],inactive
same,Potency,[3],inactive
same,Potency,[4],inactive
same,outcome,[5],inactive
same,Potency,[6],inactive
same,Potency,[9],inactive
O=CNNC=O,Potency,[1],inactive
same,Potency,[2],inactive
same,Potency,[3],inactive
same,Potency,[4],inactive
same,outcome,[5],inactive
same,Potency,[10],inactive
same,outcome,[7],inactive
same,outcome,[8],inactive
same,Potency,[9],inactive
CCCCCCCCCCCCCC(=O)OCC(O)CO (stereo not given),Potency,[1],inactive
same,Potency,[2],inactive
same,Potency,[3],inactive
same,Potency,[4],inactive
same,outcome,[5],inactive
same,Potency,[6],inactive
same,Potency,[10],inactive
same,Potency,[9],inactive
CN=C(N)NC(=O)Nc1c(C)cccc1C,Potency,[1],inactive
same,Potency,[2],inactive
same,Potency,[3],inactive
same,Potency,[4],inactive
same,outcome,[5],inactive
same,Potency,[6],inactive
same,Potency,[10],inactive
same,Potency,[9],inactive
BrC(Br)C(Br)Br,Potency,[1],inactive
same,Potency,[2],inactive
same,Potency,[3],inactive
same,Potency,[4],inactive
same,outcome,[5],inactive
same,Potency,[10],inactive
same,outcome,[7],inactive
same,outcome,[8],inactive
same,Potency,[9],inactive
COc1ccc(C)cc1,Potency,[1],inactive
same,Potency,[2],inactive
same,Potency,[3],inactive
same,Potency,[4],inactive
same,outcome,[5],inactive
same,Potency,[6],inactive
same,Potency,[10],inactive
same,Potency,[9],inactive
O=C(O)CCCc1c[nH]c2ccccc12,Potency,[1],inactive
same,Potency,[2],inactive
same,Potency,[3],inactive
same,Potency,[4],inactive
same,outcome,[5],inactive
same,Potency,[6],inactive
same,outcome,[7],inactive
same,outcome,[8],inactive
same,Potency,[9],inactive
CC/C=C\C/C=C\C/C=C\CCCCCCCC(=O)OCC,Potency,[1],inactive
same,Potency,[2],inactive
same,Potency,[3],inactive
same,Potency,[4],inactive
same,outcome,[5],inactive
same,Potency,[10],inactive
same,outcome,[7],inactive
same,outcome,[8],inactive
same,Potency,[9],inactive
Cc1cc(CCC(=O)OCCOCCOCCOC(=O)CCc2cc(C)c(O)c(C(C)(C)C)c2)cc(C(C)(C)C)c1O,Potency,[1],inactive
same,Potency,[2],inactive
same,Potency,[3],inactive
same,Potency,[4],inactive
same,outcome,[5],inactive
same,Potency,[6],inactive
same,outcome,[7],inactive
same,outcome,[8],inactive
same,Potency,[9],inactive
CC(C)(O)c1coc(S(=O)(=O)NC(=O)Nc2c3c(cc4c2CCC4)CCC3)c1,Potency,[1],inactive
same,Potency,[2],inactive
same,Potency,[3],inactive
same,Potency,[4],inactive
same,outcome,[5],inactive
same,Potency,[10],inactive
same,outcome,[7],inactive
same,outcome,[8],inactive
same,Potency,[9],inactive
CCO[Si](C)(CCCOCC1CO1)OCC (stereo not given),Potency,[1],inactive
same,Potency,[2],inactive
same,Potency,[3],inactive
same,Potency,[4],inactive
same,outcome,[5],inactive
same,Potency,[6],inactive
same,Potency,[9],inactive
CCC(CO)(CO)[N+](=O)[O-],Potency,[1],inactive
same,Potency,[2],inactive
same,Potency,[3],inactive
same,Potency,[4],inactive
same,outcome,[5],inactive
same,Potency,[6],inactive
same,Potency,[10],inactive
same,Potency,[9],inactive
